Autofluor counter: flagged as autofluorescent in microsphere protease counterscreen; compound autofluorescence counterscreen, microsphere flow cytometry; active compounds read high; hit rate 3.1% among 360,000; fluorescence intensity (no concentration beside the values); in the data active = fluorescence intensity above about 16000; inconclusive = no clear call, values can overlap the other calls
BH1578 lux ind: inducers of Vibrio cholerae quorum light production without autoinducers, primary screen, BH1578 luxS cqsA deficient, single point. V. cholerae BH1578 lux reporter, luminescence, 6 h. activation, % at 18.7 µM. hit rate 0.16% among 350,000; in the data active = activation mostly above about 9.7%, no sharp cut-off; inconclusive = no clear call, values can overlap the other calls; inactive = mostly below about 3.7%
BoNT F protease: BoNT/F light chain protease inhibitors, primary screen, biochemical, flow cytometry, MLPCN library; Botulinum neurotoxin type F light chain protease (Clostridium botulinum); Multiplex microsphere protease cleavage assay; inhibition, % at 10 µM; hit rate 0.22% among 360,000; in the data active = inhibition above about 35%, passing the limit was not always enough; inconclusive = no clear call, values can overlap the other calls; note: plate controls were buffer without enzyme for full effect and enzyme alone for no effect
BoNT A protease: BoNT/A light chain protease inhibitors, primary screen, biochemical, flow cytometry, MLPCN library. Botulinum neurotoxin type A light chain protease (Clostridium botulinum A str. ATCC 3502). hit rate 0.17% among 360,000. multiplex microsphere protease substrate cleavage. inhibition, % at 10 µM; note: plate controls were buffer without enzyme for full effect and enzyme alone for no effect
Anthrax LF prot: Bacillus anthracis LF protease inhibitors, primary screen, biochemical, multiplex microsphere, MLPCN library | Lethal factor (Bacillus anthracis), P15917 | multiplex microsphere protease cleavage assay | inhibition, % at 10 µM | hit rate 0.12% among 360,000; note: plate controls were buffer without enzyme for full effect and enzyme alone for no effect
* marks the source's active call; other numbers are inactive results; i = inactive; ? = inconclusive; . = not tested or not shown; ! = not confirmed by another sample. Rows were chosen to be rich in hits. Some 3.5% of all compounds tested hit in one or more screens of this group. Cut-off read from the data, not from the text of the source, unless noted: active = inhibition above about 30%; inconclusive = no clear call, values can overlap the other calls; inactive = below that.

SMILES	Autofluor counter	BH1578 lux ind	BoNT F protease	BoNT A protease	Anthrax LF prot
COc1cc(OC)cc(C(=O)NN2CCCCC2)c1	25088*	i	-6	-4	-1
O=C(NCCn1ccc2ccccc21)C1CCCCC1	5958	i	-5	1	-1
COc1ccc(NC(=O)CSCC(=O)NCc2ccco2)cc1	5297	i	-6	0	-4
Cc1cc(C)nc(N2CCCC(C(=O)Nc3nnc(C(C)(C)C)s3)C2)n1 (stereo unspecified)	4188	0	-5	-1	-1
Cc1nnc(SCC(=O)N2CC(=O)Nc3ccccc32)n1-c1ccccc1	4050	-3	14	1	-1
CC1(C(=O)O)CCC(C(=O)NC2CCCCCC2)C1(C)C (stereo unspecified)	21823*	i	3	5	1
CN(C)/C=C1\C(=O)N(C)N=C1C(F)(F)F	2598	-2	-2	0	1
O=C(c1ccc(-c2ccccc2)cc1)c1ccccc1C(=O)N1CCOCC1	22303*	0	4	2	-2
Cc1ccc(N(C)C(=O)N2CCN(S(=O)(=O)c3ccc(C)c(C)c3)CC2)cc1	24506*	0	-9	-6	-1
CCCCOC(=O)c1ccc(NC(=O)c2ocnc2C)cc1	24702*	i	-4	?	0
CC1CC(C)CN(C(=O)c2ccc3c(=O)n(Cc4ccc5c(c4)OCO5)c(=S)[nH]c3c2)C1 (stereo unspecified)	?	0	11	3	-12
CCOC(=O)Cn1c(-c2ccccn2)nc2ccccc21	2364	1	1	0	-2
COC(=O)c1c(NC(=O)C2CCC2)sc(C(=O)N(C)C)c1C	17349*	i	-6	?	1
COc1cccc(/C=c2/s/c(=C(\C#N)C(=O)N3CCOCC3)n(-c3ccccc3)c2=O)c1	20549*	4	5	?	-7
COc1cc(C2C3=C(COC3=O)OC(C)(C)Oc3cc4c(cc32)OCO4)cc(OC)c1OC (stereo unspecified)	4236	i	-2	0	3
Cc1cc(NC(=O)CSCC(=O)N2CCN(c3cccc(C(F)(F)F)c3)CC2)no1	?	1	8	2	11
O=C(Nc1ccc(-c2nc3ccccc3o2)cc1)C1CCCO1 (stereo unspecified)	19183*	i	3	2	1
O=C(NCCN1CCCCC1)Nc1ccccc1	24890*	0	-9	-3	1
CCNC(=S)N1CCC(n2cnc3ccccc32)CC1	3978	0	2	0	-3
CC(C)(C)C(=O)NC(=C(Cl)Cl)P(=O)(O)O	24171*	0	-5	-3	-3
O=C(NC1CC2CCCC(C1)N2Cc1ccc(F)cc1)c1ccc(F)cc1 (stereo unspecified)	4318	i	?	?	2
Cc1ccc(NC(=O)C2CCN(C(=O)c3ccco3)CC2)cc1C	4500	i	1	1	3
CCC(c1nc2ccccc2c(=O)n1CCN1CCOCC1)N1C(=O)c2ccccc2C1=O (stereo unspecified)	20159*	0	-3	-1	-4
Cc1cccc(N(CC(=O)N2CCN(c3ccc(F)cc3)CC2)S(C)(=O)=O)c1C	4507	-1	5	-1	0
CCCn1c2c(c(O)c(C(=O)Nc3ncccc3C)c1=O)CCCC2	22788*	i	2	0	-2
SMILES	Autofluor counter	BH1578 lux ind	BoNT F protease	BoNT A protease	Anthrax LF prot
CC(C)Cc1ccc(-c2cc3nc(NCCc4ccc(S(N)(=O)=O)cc4)ccn3n2)cc1	4177	0	-11	0	1
O=C(NCCCN1CCCC1=O)c1cc(COc2ccc(F)cc2F)on1	6100	i	-7	-2	-3
CC1CCCC(C)N1C(=O)COc1ccc(F)cc1 (stereo unspecified)	4615	i	4	0	2
Cc1cnc(NC(=O)C(C)N2C(=O)C3CC=CCC3C2=O)s1 (stereo unspecified)	17257*	i	-4	-3	-2
CCN(CC)S(=O)(=O)c1cc(C(=O)OC)ccc1Cl	20925*	-6	-4	-1	-4
Fc1ccccc1OCCCN1CCOCC1	17023*	0	12	9	-16
CN(Cc1cccnc1)C(=O)Cc1ccc(NS(=O)(=O)c2cccc(C(F)(F)F)c2)cc1	5322	0	0	0	-3

Source: PubChem (several laboratories)
